The campaign covered roughly 310,000 compounds. About 410 (0.13%) were called active. Another 2% or so got no clear call; they are omitted. How the calls were made is not given here. The list is a sample of the results. Entries with a potency or affinity are not part of this list.

This assay can be described thus: RSV antiviral activity via CPE protection, HEp-2 cells, primary 10 µM value included (AID 2391). The note with it: RSV-induced CPE inhibition, at 10 µM, hits give high values.
For `Clc1cnc(N/N=C/c2ccco2)c(Cl)c1`, the CPE inhibition was 5.1% (inactive). Consider `O=C(CC1C(=O)NCCN1Cc1ccoc1)NCc1cccc(OC(F)(F)F)c1` (centres undefined), for which the CPE inhibition is -0.85% (inactive). Then `CC(Sc1nnc(CNC(=O)c2ccco2)n1C)C(=O)Nc1nccs1` (centres undefined), with -0.02% (inactive). As to `CCN(CC(=O)NCc1ccc(F)cc1)C(=O)COc1ccc2ccccc2c1`, the CPE inhibition was 1.64% (inactive). For the molecule `COC(=O)CSc1nnc(CNC(=O)c2ccccc2F)n1-c1ccc(F)cc1`, the CPE inhibition is 1.47% (inactive). Regarding `CSc1ccc(NC(=O)N2CCC(C(=O)c3ccc(F)cc3)CC2)cc1`, the CPE inhibition is 8.24% (inactive). Regarding `COc1ccc(S(=O)(=O)N2CCN(C(=O)c3ccc4ccccc4n3)CC2)cc1`, the CPE inhibition was 3.49% (inactive).

In the case of `Cc1cc(C)c(NC(=O)CSc2nnc(CNC(=O)c3ccco3)o2)c(C)c1`, the CPE inhibition is -0.65% (inactive). Turning to `COc1ccccc1-c1oc2ccccc2c1C#CCCO`, the CPE inhibition is 3.39% (inactive).

As for `Cc1cccc(-c2oc3ccccc3c2C#CCCCCO)c1`, the CPE inhibition is 3.25% (inactive).

Regarding `COc1cc(C2NC(C(=O)O)Cc3c2[nH]c2ccccc32)cc(OC)c1OC` (centres undefined), the CPE inhibition was 5.99% (inactive). Then `CC(=O)Nc1nnc(SCC(=O)c2ccc(F)cc2)s1`, with 1.4% (inactive).

For the molecule `CCC(=O)Nc1nnc(SCC(=O)c2ccc3c(c2)Cc2ccccc2-3)s1`, the CPE inhibition was 42.4% (inactive). For the molecule `Cc1c(NC(=S)Nc2ccc(Cl)cc2)c(=O)n(-c2ccccc2)n1C`, the CPE inhibition was 2.83% (inactive). Regarding `Cc1c(Cl)cccc1NC(=S)NCCN1CCOCC1`, the CPE inhibition is 1.32% (inactive). `COc1ccc(C(=O)COc2ccc3c(C)cc(=O)oc3c2)cc1`: the CPE inhibition was 1.42% (inactive). Consider `Cc1ccc(-c2nnc3c4ccccc4c(C)nn23)cc1S(=O)(=O)N1CCN(C)CC1`, for which the CPE inhibition was 0.37% (inactive). Turning to `Cc1ccc(-c2nnc3c4ccccc4c(C)nn23)cc1S(=O)(=O)N1CCN(CCO)CC1`, the CPE inhibition was 8.23% (inactive).

For `COc1ccc(-c2nnc3c4ccccc4c(C)nn23)cc1S(=O)(=O)N1CCN(CCO)CC1`, the CPE inhibition was -0.91% (inactive).

Take `Cc1nn2c(-c3ccc(S(=O)(=O)N4CCN(C)CC4)o3)nnc2c2ccccc12`: the CPE inhibition was -1.89% (inactive).

Regarding `Cc1cc(NC(=O)CCC(=O)N(Cc2ccco2)C2(C(=O)NC3CCCC3)CCCCC2C)no1` (centres undefined), the CPE inhibition is 2.17% (inactive).

In the case of `O=C(c1ccc(F)cc1)N1C2CCC1CC(O)(c1ccc(F)cc1)C2` (centres undefined), the CPE inhibition is 0.65% (inactive). The same measure for `COc1ccc(S(=O)(=O)N2CCCCC2)cc1C(=O)N1CCCCCC1`: 1.11% (inactive); for `CC1Cc2ccccc2N1C(=O)COC(=O)c1ccc(Br)o1` (centres undefined): -0.89% (inactive). For `Cc1ccc(NC(=S)N2CCC(O)CC2)c(C)c1`, the CPE inhibition was 3.11% (inactive). As for `Cc1cccc(C)c1NC(=O)CN(C)CC(=O)c1c(N)n(Cc2ccccc2)c(=O)n(C)c1=O`, the CPE inhibition was 0.19% (inactive). `Cc1ccc2nc(C)cc(C(=O)OCC(=O)Nc3c(C)n(C)n(-c4ccccc4)c3=O)c2c1`: the CPE inhibition is 2.74% (inactive).

In the case of `Cc1c(NC(=O)COC(=O)c2cc(-c3cccc4ccccc34)nc3ccccc23)c(=O)n(-c2ccccc2)n1C`, the CPE inhibition was 1.88% (inactive).

For `COc1ccc(/C=N/NC(=O)Cc2ccc(Cl)cc2)cc1OC`, the CPE inhibition is 1.07% (inactive). Consider `CN(C)c1ccc(NC2=C(Cl)C(=O)c3ccccc3C2=O)cc1`, for which the CPE inhibition was -2.87% (inactive). With `COc1ccc(NC2=C(NC(C)=O)C(=O)c3ccccc3C2=O)cc1`, the CPE inhibition is -0.06% (inactive). For the molecule `CCC1=NN2C(=N)/C(=C\c3cccn3-c3ccc(C)c(C)c3)C(=O)N=C2S1`, the CPE inhibition was 15.3% (inactive). Regarding `CCC1=NN2C(=N)/C(=C\c3cccn3-c3ccc(C)cc3C)C(=O)N=C2S1`, the CPE inhibition is 16.1% (inactive).

`c1ccc(-n2cc(CN3CCCC3)c(-c3ccc4c(c3)OCO4)n2)cc1`: the CPE inhibition is 5.52% (inactive). As to `Cc1ccc(NC(=O)c2sc(N)nc2-c2ccc([N+](=O)[O-])cc2)cc1C`, the CPE inhibition is -0.73% (inactive). As to `Cc1ccccc1C(=O)NC(C)C(c1cccs1)N1CCOCC1` (centres undefined), the CPE inhibition is -0.28% (inactive). For the molecule `Cc1nn(-c2ccccc2)c2nc(N)c(C#N)c(-c3ccc(O)c(O)c3)c12`, the CPE inhibition is 39.2% (inactive). The same measure for `Cc1nn(-c2ccc(F)cc2)c2nc(N)c(C#N)c(-c3ccc(O)c(O)c3)c12`: 0.04% (inactive). The same measure for `Cc1ccc(C)c2c1cc(C)c1nnc(SCC(=O)NCc3ccc4c(c3)OCO4)n12`: 2.14% (inactive); for `CCOC(=O)/C(C#N)=C/c1c(N2CCN(c3ccc(OC)cc3)CC2)nc2c(C)cccn2c1=O`: 7.79% (inactive). Regarding `Cc1ccc(N2CC(O)Cn3c2nc2c3c(=O)n(C)c(=O)n2C)cc1` (centres undefined), the CPE inhibition was 0.84% (inactive).

`Cc1csc(NC(=O)CSc2nnc(C)c(=O)n2N)n1`: the CPE inhibition is -0.18% (inactive).

Take `NNC(=O)c1[nH]c(-c2ccccc2)cc1-c1ccccc1`: the CPE inhibition is 0.95% (inactive). The same measure for `O=C1c2ccccc2C(Nc2ccccc2)N1Cc1ccc2c(c1)OCO2` (centres undefined): 8.65% (inactive).

On to `O=C1c2ccccc2C(Nc2ccc3c(c2)OCO3)N1Cc1ccc2c(c1)OCO2` (centres undefined), for which the CPE inhibition is 13.8% (inactive). Turning to `C/C=C/C(=O)Nc1nnc(-c2ccccc2C)s1`, the CPE inhibition is 0.32% (inactive).

For `CCOc1cccc(C(=O)Nc2ccccc2C(=O)N2CCN(C)CC2)c1`, the CPE inhibition was -0.42% (inactive). Consider `CC(CC(=O)Nc1nccs1)c1ccccc1` (centres undefined), for which the CPE inhibition was -0.09% (inactive).

On to `COc1cc2c(cc1OC)CN(C(=O)c1cccc(S(=O)(=O)N(C)C)c1)CC2`, for which the CPE inhibition is 1.79% (inactive). For the molecule `O=C(c1cccc(S(=O)(=O)N2CCc3ccccc32)c1)N1CCc2ccccc2C1`, the CPE inhibition is 7.22% (inactive). As to `O=C(C1CC(=O)N(c2ccc(F)cc2)C1)N1CCOCC1` (centres undefined), the CPE inhibition is 3.24% (inactive). Regarding `Cn1c(O)c(/C=C2\C=Nc3ccccc32)sc1=Nc1ccc(C(=O)O)cc1`, the CPE inhibition was 1.42% (inactive). As for `C/C(=N\NC(=O)c1ccc(NS(=O)(=O)c2cccs2)cc1)c1ccncc1`, the CPE inhibition was 3.91% (inactive).

As to `C/C(=N\NC(=O)c1ccc(NS(=O)(=O)c2cccs2)cc1)c1ccccc1`, the CPE inhibition was -0.3% (inactive). Take `CC(C)=CCCC(C)CN1CCC(n2nccc2NC(=O)c2ccc3c(c2)OCO3)CC1` (centres undefined): the CPE inhibition was -0.22% (inactive). Then `COCCCNC(=O)c1ccc(Cn2c(=O)c3ccccc3n(Cc3cc(C)ccc3C)c2=O)cc1`, with 1.91% (inactive); and `N#Cc1ccccc1Cn1c(=O)n(Cc2ccc(C(=O)NCc3ccco3)cc2)c(=O)c2ccccc21`, with 2.54% (inactive). `O=C(NCc1ccco1)c1ccc(Cn2c(=O)c3ccccc3n(Cc3cccc(F)c3)c2=O)cc1`: the CPE inhibition is 4.05% (inactive). Turning to `COCCCNC(=O)c1ccc(Cn2c(=O)c3ccccc3n(Cc3ccccc3C)c2=O)cc1`, the CPE inhibition is 1.4% (inactive). In the case of `O=C(NCc1ccco1)c1ccc(Cn2c(=O)c3ccccc3n(Cc3cccc(Cl)c3)c2=O)cc1`, the CPE inhibition was 18.6% (inactive).

For the molecule `O=C(CCCn1c(=O)c2sccc2n(Cc2ccc(F)cc2)c1=O)NCc1ccco1`, the CPE inhibition is -0.44% (inactive). Consider `O=C(NCc1ccco1)c1ccc2c(=O)n(-c3ccccc3)c(=O)n(Cc3cccc(F)c3)c2c1`, for which the CPE inhibition was 0.67% (inactive). The same measure for `N#Cc1ccccc1Cn1c(=O)n(Cc2ccc(C(=O)NCc3ccco3)cc2)c(=O)c2sccc21`: 2.1% (inactive).

On to `CCN1CCCC1CNC(=O)Cn1ncc2c(=O)oc3ccc(C)cc3c21` (centres undefined), for which the CPE inhibition is 2.08% (inactive). As for `Cc1ccccc1/C=N\NC(=O)c1ccc(Cn2cccn2)o1`, the CPE inhibition is 1.85% (inactive). Regarding `O=c1nc2ccccc2c2n1CC(CN1CCN(c3ccc(F)cc3)CC1)N2` (centres undefined), the CPE inhibition is -0.72% (inactive).

In the case of `CCCOc1ccccc1C1NC(=O)NC(C)=C1C(=O)OCCOCC` (centres undefined), the CPE inhibition was -0.41% (inactive). With `CCC(C)c1ccccc1NC(=S)Nc1cccnc1` (centres undefined), the CPE inhibition was 3.94% (inactive). Regarding `Cc1ccc(N2C(=O)N(C(C)C)C(C)(C)CC2(C)O)cc1` (centres undefined), the CPE inhibition is 2.14% (inactive). Take `O=C(c1cccc(Cl)c1)C1CCCN(C(=O)c2ccoc2)C1` (centres undefined): the CPE inhibition is -0.58% (inactive). Turning to `O=c1cc(-c2ccc(O)c(O)c2)oc2cc(O)c(C3OC(CO)C(O)C(O)C3O)c(O)c12` (centres undefined), the CPE inhibition was 0.47% (inactive). Then `O=c1cc(-c2ccc(O)cc2)oc2c(C3O[C@H](CO)[C@@H](O)[C@H](O)[C@H]3O)c(O)cc(O)c12` (some centres undefined), with -1.94% (inactive); and `O=C1c2cccnc2C(Nc2cccc(F)c2)N1Cc1ccco1` (centres undefined), with 12% (inactive). On to `O=C1c2cccnc2C(Nc2ccccc2Br)N1Cc1ccco1` (centres undefined), for which the CPE inhibition is 4.55% (inactive). For `COc1cc(NC2c3ncccc3C(=O)N2Cc2ccco2)cc(OC)c1` (centres undefined), the CPE inhibition was 9.47% (inactive). As to `COc1ccc(OC)c(NC2c3ncccc3C(=O)N2Cc2ccco2)c1` (centres undefined), the CPE inhibition is 6.51% (inactive).

On to `CCCOc1ccc(CN(C(=O)c2cccc(OC)c2)C2CCS(=O)(=O)C2)cc1` (centres undefined), for which the CPE inhibition is 0.38% (inactive).

Regarding `CC(O)CNc1nc2ccccc2n1CC(=O)NCC(F)(F)F` (centres undefined), the CPE inhibition is 0.4% (inactive). For the molecule `O=C(Oc1ccc(C(=S)N2CCOCC2)cc1)c1ccc([N+](=O)[O-])cc1[N+](=O)[O-]`, the CPE inhibition was 1.71% (inactive). Regarding `O=C(COc1ccc(F)cc1Cl)Nc1ccc(S(=O)(=O)Nc2nccs2)cc1`, the CPE inhibition was -1.6% (inactive). On to `CC(C)(C)c1cc(CNC2CS(=O)(=O)C[C@@H]2O)cc(C(C)(C)C)c1O` (some centres undefined), for which the CPE inhibition was 0.68% (inactive). On to `Cc1cc(Nc2cccc(Cl)c2)c2ccccc2n1`, for which the CPE inhibition is 11% (inactive). Then `COC(=O)c1cccc(Nc2nc3ccccc3nc2C)c1`, with 7.1% (inactive); and `CCOc1ccc(-c2c(C(=O)N/N=C/C3CC=CCC3)nnn2-c2nonc2N)cc1` (centres undefined), with 0.26% (inactive); and `CCN(CC)S(=O)(=O)c1ccc(C2=NOC3(C2)N(C)c2ccccc2C3(C)C)cc1` (centres undefined), with 49.6% (inactive). With `CC1=NOC2(C1)N(C)c1ccccc1C2(C)C` (centres undefined), the CPE inhibition was -0.95% (inactive). Consider `CN1c2ccccc2C(C)(C)C12CC(CCl)=NO2` (centres undefined), for which the CPE inhibition is 0.62% (inactive). In the case of `CN1c2ccccc2C(C)(C)C12CC(c1ccc(Cl)c(S(=O)(=O)N3CCCC3)c1)=NO2` (centres undefined), the CPE inhibition was 3.21% (inactive). The same measure for `COC(=O)COc1ccc(S(=O)(=O)NCc2ccc3c(c2)OCO3)cc1C`: 1.14% (inactive).

The record behind these values is PubChem BioAssay AID2391 (Southern Research Specialized Biocontainment Screening …, 2010).
